{
  "source": "the supplement of paper PMC12067093",
  "about": "“Discovery and optimisation of a covalent ligand for TRIM25 and its application to targeted protein ubiquitination” (Chemical Science, 2025)",
  "compound": "CC1Cc2ccccc2N1C(=O)C1CCCN(C1)C(=O)CCl (mixture of isomers) [TRIM25 ligand 11 (diastereomer mixture)]",
  "test": "probe-labelled cysteine peptide fold change vs DMSO (competition) (log2 fold change); higher = less target engagement (more negative = stronger competition)",
  "conditions": "THP-1, incubation time: 4 h",
  "note": "Of roughly 21,000 targets only a part is listed; those with the largest changes were picked by preference.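 Also: competitive chemoproteomic profiling in live THP-1 cells with an iodoacetamide desthiobiotin (IA-DTB) probe, comparing probe-labelled peptide intensities in compound-treated cells against DMSO-treated controls.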",
  "data": [
    {"target": "CCNK_O75909_99_YVTGACCLFLAGK (UniProt O75909)", "sequence (O75909 whole entry, looked up)": "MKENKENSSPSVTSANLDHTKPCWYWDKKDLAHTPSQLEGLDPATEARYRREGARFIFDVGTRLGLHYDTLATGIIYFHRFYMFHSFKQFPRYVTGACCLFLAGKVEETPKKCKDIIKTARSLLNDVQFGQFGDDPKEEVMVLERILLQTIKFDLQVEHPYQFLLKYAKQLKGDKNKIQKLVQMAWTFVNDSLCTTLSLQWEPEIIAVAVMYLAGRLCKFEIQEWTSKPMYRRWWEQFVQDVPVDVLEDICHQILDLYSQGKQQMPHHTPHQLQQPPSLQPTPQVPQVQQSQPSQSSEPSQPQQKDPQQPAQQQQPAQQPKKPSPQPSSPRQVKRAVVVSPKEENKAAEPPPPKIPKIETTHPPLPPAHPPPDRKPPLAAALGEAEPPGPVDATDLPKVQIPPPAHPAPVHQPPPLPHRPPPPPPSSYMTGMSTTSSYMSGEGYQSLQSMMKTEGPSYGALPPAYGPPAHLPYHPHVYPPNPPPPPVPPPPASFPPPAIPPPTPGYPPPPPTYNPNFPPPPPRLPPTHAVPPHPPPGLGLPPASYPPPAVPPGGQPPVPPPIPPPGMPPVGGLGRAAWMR", "values": [
      {"measurement": "probe-labelled cysteine peptide fold change", "setting": "10 µM", "value": 0.1},
      {"measurement": "probe-labelled cysteine peptide fold change", "setting": "50 µM", "value": 0.32}
    ]},
    {"target": "CLCN3_P51790_733_VCFAQHTPSLPAESPRPLK (UniProt P51790)", "sequence (P51790 whole entry)": "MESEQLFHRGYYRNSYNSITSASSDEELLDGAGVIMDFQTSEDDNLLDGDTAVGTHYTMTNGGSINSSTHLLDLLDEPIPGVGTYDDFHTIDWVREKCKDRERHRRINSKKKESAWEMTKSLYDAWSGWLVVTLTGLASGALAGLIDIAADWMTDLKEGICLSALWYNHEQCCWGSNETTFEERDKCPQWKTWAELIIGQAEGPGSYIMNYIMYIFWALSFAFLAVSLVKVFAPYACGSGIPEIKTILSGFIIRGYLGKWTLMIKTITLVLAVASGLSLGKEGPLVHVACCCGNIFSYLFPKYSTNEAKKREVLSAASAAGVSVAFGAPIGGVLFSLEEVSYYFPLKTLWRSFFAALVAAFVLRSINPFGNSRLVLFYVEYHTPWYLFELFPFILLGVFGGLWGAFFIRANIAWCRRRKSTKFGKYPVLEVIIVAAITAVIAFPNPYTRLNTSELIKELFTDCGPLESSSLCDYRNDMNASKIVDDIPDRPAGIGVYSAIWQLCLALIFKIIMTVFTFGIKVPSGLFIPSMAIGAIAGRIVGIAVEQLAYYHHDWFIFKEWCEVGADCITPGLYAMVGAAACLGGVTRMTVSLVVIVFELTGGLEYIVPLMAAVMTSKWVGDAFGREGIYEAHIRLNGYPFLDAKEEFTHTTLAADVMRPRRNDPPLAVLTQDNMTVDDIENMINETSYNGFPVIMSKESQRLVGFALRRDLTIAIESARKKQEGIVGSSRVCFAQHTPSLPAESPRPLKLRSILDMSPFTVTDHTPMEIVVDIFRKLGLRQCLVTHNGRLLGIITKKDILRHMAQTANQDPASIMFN", "values": [
      {"measurement": "probe-labelled cysteine peptide fold change", "setting": "10 µM", "value": 0.0602},
      {"measurement": "probe-labelled cysteine peptide fold change", "setting": "50 µM", "value": 0.0245}
    ]},
    {"target": "CNOT8_Q9UFF9_148_HEEEGIDTLHFAELLMTSGVVLCDNVK (UniProt Q9UFF9)", "sequence (Q9UFF9 whole entry)": "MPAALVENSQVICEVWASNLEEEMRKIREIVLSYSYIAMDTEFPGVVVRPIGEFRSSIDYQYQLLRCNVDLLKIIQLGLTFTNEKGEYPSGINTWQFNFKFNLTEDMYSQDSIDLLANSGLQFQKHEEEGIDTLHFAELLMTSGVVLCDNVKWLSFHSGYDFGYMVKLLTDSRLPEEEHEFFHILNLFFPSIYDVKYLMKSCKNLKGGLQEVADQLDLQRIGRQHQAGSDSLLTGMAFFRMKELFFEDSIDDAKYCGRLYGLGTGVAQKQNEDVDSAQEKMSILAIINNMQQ", "values": [
      {"measurement": "probe-labelled cysteine peptide fold change", "setting": "10 µM", "value": 0.648},
      {"measurement": "probe-labelled cysteine peptide fold change", "setting": "50 µM", "value": 0.338}
    ]},
    {"target": "CFL1_P23528_139_KLTGIKHELQANCYEEVK (UniProt P23528)", "sequence (P23528 whole entry, looked up)": "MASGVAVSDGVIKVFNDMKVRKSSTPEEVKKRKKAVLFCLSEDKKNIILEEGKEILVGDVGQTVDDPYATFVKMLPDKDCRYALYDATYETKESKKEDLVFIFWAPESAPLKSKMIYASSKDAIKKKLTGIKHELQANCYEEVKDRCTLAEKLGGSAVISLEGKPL", "values": [
      {"measurement": "probe-labelled cysteine peptide fold change", "setting": "10 µM", "value": -0.632},
      {"measurement": "probe-labelled cysteine peptide fold change", "setting": "50 µM", "value": -0.503}
    ]},
    {"target": "CNOT4_O95628_175_AIQCVNNVVVDGR (UniProt O95628)", "values": [
      {"measurement": "probe-labelled cysteine peptide fold change", "setting": "10 µM", "value": 0.0992},
      {"measurement": "probe-labelled cysteine peptide fold change", "setting": "50 µM", "value": 0.172}
    ]},
    {"target": "CCT5_P48643_181_VVNSCHR (UniProt P48643)", "sequence (P48643 whole entry, looked up)": "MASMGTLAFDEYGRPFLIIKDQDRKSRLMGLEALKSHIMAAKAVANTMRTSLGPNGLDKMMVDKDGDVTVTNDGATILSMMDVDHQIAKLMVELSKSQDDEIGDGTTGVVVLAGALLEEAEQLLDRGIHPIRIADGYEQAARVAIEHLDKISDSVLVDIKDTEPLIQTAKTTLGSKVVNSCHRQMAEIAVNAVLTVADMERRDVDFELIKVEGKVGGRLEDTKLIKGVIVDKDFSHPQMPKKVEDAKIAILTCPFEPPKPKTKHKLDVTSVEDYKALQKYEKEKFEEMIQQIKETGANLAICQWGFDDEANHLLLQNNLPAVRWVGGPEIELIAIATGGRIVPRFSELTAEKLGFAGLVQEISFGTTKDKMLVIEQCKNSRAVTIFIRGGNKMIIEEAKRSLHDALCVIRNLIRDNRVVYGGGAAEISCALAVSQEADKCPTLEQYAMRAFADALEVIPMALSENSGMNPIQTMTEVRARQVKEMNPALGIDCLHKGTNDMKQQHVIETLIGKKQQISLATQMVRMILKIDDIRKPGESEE", "values": [
      {"measurement": "probe-labelled cysteine peptide fold change", "setting": "10 µM", "value": 0.109},
      {"measurement": "probe-labelled cysteine peptide fold change", "setting": "50 µM", "value": 0.0213}
    ]},
    {"target": "CNN2_Q99439_61_DGTILCTLMNK (UniProt Q99439)", "values": [
      {"measurement": "probe-labelled cysteine peptide fold change", "setting": "10 µM", "value": 0.00655},
      {"measurement": "probe-labelled cysteine peptide fold change", "setting": "50 µM", "value": 0.0892}
    ]},
    {"target": "CCAR1_Q8IX12_937_DLLMAFVYFDQSHCGYLLEK (UniProt Q8IX12)", "values": [
      {"measurement": "probe-labelled cysteine peptide fold change", "setting": "10 µM", "value": 0.653},
      {"measurement": "probe-labelled cysteine peptide fold change", "setting": "50 µM", "value": 0.739}
    ]},
    {"target": "CDYL_Q9Y232_571_MELEQANERECEVLK (UniProt Q9Y232)", "values": [
      {"measurement": "probe-labelled cysteine peptide fold change", "setting": "10 µM", "value": -0.0968},
      {"measurement": "probe-labelled cysteine peptide fold change", "setting": "50 µM", "value": -0.0996}
    ]},
    {"target": "BTBD2_Q9BX70_241_LFDEPQLASLCLENIDK (UniProt Q9BX70)", "sequence (Q9BX70 whole entry, looked up)": "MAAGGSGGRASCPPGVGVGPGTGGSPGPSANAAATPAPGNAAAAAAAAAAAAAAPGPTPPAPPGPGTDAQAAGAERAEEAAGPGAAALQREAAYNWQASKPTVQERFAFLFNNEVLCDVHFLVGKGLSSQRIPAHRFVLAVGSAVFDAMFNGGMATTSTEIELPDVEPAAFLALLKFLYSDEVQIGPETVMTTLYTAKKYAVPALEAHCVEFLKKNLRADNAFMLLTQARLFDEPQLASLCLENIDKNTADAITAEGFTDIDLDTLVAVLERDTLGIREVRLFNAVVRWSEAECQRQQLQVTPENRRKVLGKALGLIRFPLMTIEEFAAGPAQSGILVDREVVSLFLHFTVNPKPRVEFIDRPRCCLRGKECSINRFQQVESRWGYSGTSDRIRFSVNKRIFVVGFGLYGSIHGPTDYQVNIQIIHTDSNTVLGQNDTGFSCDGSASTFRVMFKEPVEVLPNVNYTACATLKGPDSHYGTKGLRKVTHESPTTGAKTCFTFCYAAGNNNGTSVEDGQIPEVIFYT", "values": [
      {"measurement": "probe-labelled cysteine peptide fold change", "setting": "10 µM", "value": 0.22},
      {"measurement": "probe-labelled cysteine peptide fold change", "setting": "50 µM", "value": 0.0147}
    ]},
    {"target": "COPS7B_Q9H9Q2_157_NQLLEVDFCIGR (UniProt Q9H9Q2)", "values": [
      {"measurement": "probe-labelled cysteine peptide fold change", "setting": "10 µM", "value": -0.0213},
      {"measurement": "probe-labelled cysteine peptide fold change", "setting": "50 µM", "value": -0.0864}
    ]},
    {"target": "COG3_Q96JB2_363_ELLLGPSIACTVAELTSQNNRDHCALVR (UniProt Q96JB2)", "sequence (Q96JB2 whole entry, looked up)": "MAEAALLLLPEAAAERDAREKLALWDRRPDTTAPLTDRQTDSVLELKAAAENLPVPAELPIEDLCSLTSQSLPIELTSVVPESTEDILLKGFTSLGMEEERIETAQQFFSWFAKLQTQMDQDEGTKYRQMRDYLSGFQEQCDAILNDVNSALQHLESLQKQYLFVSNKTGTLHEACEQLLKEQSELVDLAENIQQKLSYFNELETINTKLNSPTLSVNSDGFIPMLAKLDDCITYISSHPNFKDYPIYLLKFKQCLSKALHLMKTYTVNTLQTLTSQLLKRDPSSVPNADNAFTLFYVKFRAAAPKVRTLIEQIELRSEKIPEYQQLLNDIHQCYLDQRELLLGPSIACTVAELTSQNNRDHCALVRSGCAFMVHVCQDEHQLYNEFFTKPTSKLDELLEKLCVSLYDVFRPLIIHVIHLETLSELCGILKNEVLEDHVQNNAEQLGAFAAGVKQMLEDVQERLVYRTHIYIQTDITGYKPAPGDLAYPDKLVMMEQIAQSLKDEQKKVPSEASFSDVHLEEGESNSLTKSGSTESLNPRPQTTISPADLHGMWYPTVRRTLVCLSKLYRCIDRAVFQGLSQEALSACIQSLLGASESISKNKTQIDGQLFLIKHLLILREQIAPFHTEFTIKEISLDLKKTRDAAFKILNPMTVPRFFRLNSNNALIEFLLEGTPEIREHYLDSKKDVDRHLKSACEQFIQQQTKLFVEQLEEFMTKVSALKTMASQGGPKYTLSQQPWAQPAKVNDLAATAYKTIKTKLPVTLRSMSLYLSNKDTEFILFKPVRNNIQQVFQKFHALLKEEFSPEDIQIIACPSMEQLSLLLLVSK", "values": [
      {"measurement": "probe-labelled cysteine peptide fold change", "setting": "10 µM", "value": -0.436},
      {"measurement": "probe-labelled cysteine peptide fold change", "setting": "50 µM", "value": 0.793}
    ]},
    {"target": "CASP8_Q14790_345_CPSLAGKPK (UniProt Q14790)", "values": [
      {"measurement": "probe-labelled cysteine peptide fold change", "setting": "10 µM", "value": -0.0611},
      {"measurement": "probe-labelled cysteine peptide fold change", "setting": "50 µM", "value": -0.0798}
    ]},
    {"target": "COPA_P53621_1148_KILSACEK (UniProt P53621)", "sequence (P53621 whole entry, looked up)": "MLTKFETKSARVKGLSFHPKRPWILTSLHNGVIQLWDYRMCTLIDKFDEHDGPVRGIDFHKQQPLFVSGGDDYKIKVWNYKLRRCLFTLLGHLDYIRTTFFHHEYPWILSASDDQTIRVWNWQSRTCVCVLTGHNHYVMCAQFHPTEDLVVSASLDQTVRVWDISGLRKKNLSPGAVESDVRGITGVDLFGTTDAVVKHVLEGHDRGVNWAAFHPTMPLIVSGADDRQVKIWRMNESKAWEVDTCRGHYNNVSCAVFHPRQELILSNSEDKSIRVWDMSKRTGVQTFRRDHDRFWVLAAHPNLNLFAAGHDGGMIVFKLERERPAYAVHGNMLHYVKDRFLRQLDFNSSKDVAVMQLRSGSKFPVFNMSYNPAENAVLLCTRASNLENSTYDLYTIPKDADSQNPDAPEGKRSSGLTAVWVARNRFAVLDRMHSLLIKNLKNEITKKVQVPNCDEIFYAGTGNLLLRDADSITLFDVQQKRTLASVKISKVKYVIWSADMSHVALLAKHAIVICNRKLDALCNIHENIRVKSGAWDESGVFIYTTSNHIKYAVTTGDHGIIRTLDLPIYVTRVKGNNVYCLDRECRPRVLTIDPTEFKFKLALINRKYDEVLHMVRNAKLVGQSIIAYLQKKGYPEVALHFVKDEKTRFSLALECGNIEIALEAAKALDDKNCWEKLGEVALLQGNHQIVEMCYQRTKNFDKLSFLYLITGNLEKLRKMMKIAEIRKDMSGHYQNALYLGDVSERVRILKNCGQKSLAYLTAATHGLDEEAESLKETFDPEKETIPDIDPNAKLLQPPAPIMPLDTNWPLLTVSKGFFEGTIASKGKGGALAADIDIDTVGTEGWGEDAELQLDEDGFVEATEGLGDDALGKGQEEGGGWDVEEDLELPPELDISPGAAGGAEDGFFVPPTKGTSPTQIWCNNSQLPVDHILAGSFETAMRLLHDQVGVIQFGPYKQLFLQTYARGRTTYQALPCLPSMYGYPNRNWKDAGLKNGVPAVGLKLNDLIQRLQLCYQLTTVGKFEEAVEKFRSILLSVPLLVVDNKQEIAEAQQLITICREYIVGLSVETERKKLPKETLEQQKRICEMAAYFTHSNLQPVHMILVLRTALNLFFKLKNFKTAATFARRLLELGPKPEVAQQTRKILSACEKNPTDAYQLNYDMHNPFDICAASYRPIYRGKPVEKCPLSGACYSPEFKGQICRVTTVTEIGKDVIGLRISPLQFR", "values": [
      {"measurement": "probe-labelled cysteine peptide fold change", "setting": "10 µM", "value": -0.616},
      {"measurement": "probe-labelled cysteine peptide fold change", "setting": "50 µM", "value": -0.459}
    ]},
    {"target": "CAMK2G_Q13555_7_ATTATCTR (UniProt Q13555)", "values": [
      {"measurement": "probe-labelled cysteine peptide fold change", "setting": "10 µM", "value": 0.042},
      {"measurement": "probe-labelled cysteine peptide fold change", "setting": "50 µM", "value": -0.225}
    ]},
    {"target": "CHKB_Q9Y259_85_CSLPDHLPSVGEEPREVLLR (UniProt Q9Y259)", "values": [
      {"measurement": "probe-labelled cysteine peptide fold change", "setting": "10 µM", "value": -0.301},
      {"measurement": "probe-labelled cysteine peptide fold change", "setting": "50 µM", "value": -0.0104}
    ]},
    {"target": "BZW2_Q9Y6E2_97_MTNHCVFSANEDHETIR (UniProt Q9Y6E2)", "values": [
      {"measurement": "probe-labelled cysteine peptide fold change", "setting": "10 µM", "value": 0.0541},
      {"measurement": "probe-labelled cysteine peptide fold change", "setting": "50 µM", "value": -0.0628}
    ]}
  ]
}
